Data as given in PubChem BioAssay (Tox21).
Results filed as inconclusive are left out. The source made the active and inactive calls. Unless noted, the call rests on the fitted dose curve; in most records, active means well fitted curve in the direction sought with a large enough effect in the repeat runs; inconclusive means weak or mixed curves; inactive means no such curve, though single readings can be large; an effect the other way counts as inactive or inconclusive.

Key:
[1] = target: Estrogen receptor beta (Homo sapiens) (UniProt Q92731); experiment: qHTS assay to identify small molecule agonists of the estrogen receptor beta (ER-beta) signaling pathway (AID 1259377; active means well fitted activation curve with a large enough effect in the signal ratio in the repeat runs, not every such curve was filed as active; the % refers to the signal ratio)
Sequence of Estrogen receptor beta (Homo sapiens) (Q92731 whole entry, looked up): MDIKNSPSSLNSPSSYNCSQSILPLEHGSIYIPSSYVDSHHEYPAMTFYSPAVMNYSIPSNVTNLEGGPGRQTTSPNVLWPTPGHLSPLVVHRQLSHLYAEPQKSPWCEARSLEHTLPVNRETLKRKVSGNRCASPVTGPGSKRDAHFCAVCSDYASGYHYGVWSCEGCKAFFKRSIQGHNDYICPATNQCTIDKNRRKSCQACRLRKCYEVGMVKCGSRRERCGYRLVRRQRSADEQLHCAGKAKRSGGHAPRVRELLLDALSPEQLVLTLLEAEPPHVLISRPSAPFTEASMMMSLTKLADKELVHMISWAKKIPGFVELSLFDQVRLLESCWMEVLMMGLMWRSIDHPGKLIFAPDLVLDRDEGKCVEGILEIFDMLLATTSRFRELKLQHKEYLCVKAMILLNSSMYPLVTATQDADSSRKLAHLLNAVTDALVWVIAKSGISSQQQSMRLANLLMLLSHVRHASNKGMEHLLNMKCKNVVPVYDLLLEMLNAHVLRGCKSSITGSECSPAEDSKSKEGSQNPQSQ
Outline: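 Read-out: beta-lactamase FRET fluorescence. Cell line: ER-beta-UAS-bla HEK293T in 2% charcoal-stripped FBS. Exposure: 16 hr at 37C. Substrate step: 2 h at room temperature.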

[2] = target: Estrogen receptor beta (Homo sapiens) (UniProt Q92731); experiment: qHTS assay to identify small molecule antagonists of the estrogen receptor beta (ER-beta) signaling pathway (AID 1259378; active means well fitted inhibition curve with a large enough effect in the signal ratio in the repeat runs, not every such curve was filed as active; the % refers to the signal ratio)
Outline: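 Antagonist mode: compounds added to beta-lactamase reporter HEK293T ER-beta-UAS cells stimulated with E2 (1nM final), 16 hr at 37C. LiveBLAzer B/G FRET substrate, 2 hours room temperature, fluorescence read-out.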

[3] = qHTS assay to identify small molecule agonists of the androgen receptor (AR) signaling pathway in the presence of an antagonist - cell viability counter screen (AID 1259379);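 further: MDA-kb2 human breast cancer cells carrying an MMTV luciferase reporter; series mostly up to about 92 µM; nearly all actives have a fitted effect of over 25% in size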
Outline: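 MDA-kb2 cells (MMTV-luciferase, AR/GR), 3,000/well, 5 h attachment, then 3.0 µM nilutamide (final) and compounds at 15 concentrations. Viability by CellTiter-Fluor fluorescence after 16 h at 37 °C, 0% CO2, in the reporter wells.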

[4] = qHTS assay to identify small molecule agonists of the estrogen receptor beta (ER-beta) signaling pathway - cell viability counter screen (AID 1259380); further: nearly all actives have a fitted effect of over 30% in size
Outline: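 ER-beta-UAS-bla HEK293T cells in medium with 2% charcoal-stripped FBS, pre-incubated 6 hr, then treated 16 hr at 37C. Cytotoxicity read in the same wells by CellTiter-Glo luminescence after 30 min at room temperature.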

[5] = target: Androgen receptor (Homo sapiens) (UniProt P10275); experiment: qHTS assay to identify small molecule agonists of the androgen receptor (AR) signaling pathway in the presence of an antagonist (AID 1259381; calls by dose curve; further: nearly all actives have a fitted effect of over 15% in size)
Sequence of Androgen receptor (Homo sapiens) (P10275 whole entry, looked up): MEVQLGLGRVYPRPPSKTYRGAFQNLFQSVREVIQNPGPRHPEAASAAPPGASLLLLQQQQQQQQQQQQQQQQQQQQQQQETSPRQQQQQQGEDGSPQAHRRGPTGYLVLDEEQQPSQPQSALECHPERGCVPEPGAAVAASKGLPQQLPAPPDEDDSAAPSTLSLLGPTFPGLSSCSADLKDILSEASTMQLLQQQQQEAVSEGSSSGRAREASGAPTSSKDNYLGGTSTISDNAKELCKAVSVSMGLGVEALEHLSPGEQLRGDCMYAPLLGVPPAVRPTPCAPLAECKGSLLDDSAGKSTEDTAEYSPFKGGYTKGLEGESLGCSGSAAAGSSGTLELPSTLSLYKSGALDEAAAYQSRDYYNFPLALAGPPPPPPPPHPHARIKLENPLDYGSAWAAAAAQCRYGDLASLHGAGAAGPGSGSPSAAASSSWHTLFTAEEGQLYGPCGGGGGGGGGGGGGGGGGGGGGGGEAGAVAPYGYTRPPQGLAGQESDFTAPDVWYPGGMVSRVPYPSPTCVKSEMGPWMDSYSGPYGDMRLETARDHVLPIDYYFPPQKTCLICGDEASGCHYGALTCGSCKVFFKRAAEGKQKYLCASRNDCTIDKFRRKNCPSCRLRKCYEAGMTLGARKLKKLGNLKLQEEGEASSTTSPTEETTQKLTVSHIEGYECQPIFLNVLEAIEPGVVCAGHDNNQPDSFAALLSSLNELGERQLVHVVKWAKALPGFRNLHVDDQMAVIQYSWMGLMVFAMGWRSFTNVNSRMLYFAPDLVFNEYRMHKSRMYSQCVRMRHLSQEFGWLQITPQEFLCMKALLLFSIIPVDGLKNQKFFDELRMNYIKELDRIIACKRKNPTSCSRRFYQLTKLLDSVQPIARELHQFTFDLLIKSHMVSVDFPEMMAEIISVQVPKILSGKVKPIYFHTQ
Outline: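 MDA-kb2 cells carrying MMTV-luciferase (AR/GR responsive), 3,000 cells/well, co-treated with 3.0 uM nilutamide final. Compounds at 15 concentrations, 16 hr at 37C without CO2. Luciferase luminescence read after 30 min with ONE-Glo.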

[6] = qHTS assay to identify small molecule antagonists of the estrogen receptor beta (ER-beta) signaling pathway - cell viability counter screen (AID 1259382);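 further: HEK293T cells carrying ER-beta-UAS-bla reporter stimulated with estradiol; series mostly up to about 92 µM; nearly all actives have a fitted effect of over 55% in size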
Outline: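 ER-beta-UAS-bla HEK293T cells in 2% charcoal-stripped FBS medium, treated with compound plus 1 nM 17-beta-estradiol for 16 h at 37C. Viability read by CellTiter-Glo luminescence after 30 min at room temperature in the same wells.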

[7] = target: Estrogen receptor (Homo sapiens) (UniProt P03372); experiment: qHTS assay to identify small molecule agonists of the estrogen receptor alpha (ER-alpha) signaling pathway in the presence of an antagonist (AID 1259383; calls by dose curve; further: top concentration of the series differs between compounds; nearly all actives have a fitted effect of over 15% in size)
Sequence of Estrogen receptor (Homo sapiens) (P03372 whole entry, looked up): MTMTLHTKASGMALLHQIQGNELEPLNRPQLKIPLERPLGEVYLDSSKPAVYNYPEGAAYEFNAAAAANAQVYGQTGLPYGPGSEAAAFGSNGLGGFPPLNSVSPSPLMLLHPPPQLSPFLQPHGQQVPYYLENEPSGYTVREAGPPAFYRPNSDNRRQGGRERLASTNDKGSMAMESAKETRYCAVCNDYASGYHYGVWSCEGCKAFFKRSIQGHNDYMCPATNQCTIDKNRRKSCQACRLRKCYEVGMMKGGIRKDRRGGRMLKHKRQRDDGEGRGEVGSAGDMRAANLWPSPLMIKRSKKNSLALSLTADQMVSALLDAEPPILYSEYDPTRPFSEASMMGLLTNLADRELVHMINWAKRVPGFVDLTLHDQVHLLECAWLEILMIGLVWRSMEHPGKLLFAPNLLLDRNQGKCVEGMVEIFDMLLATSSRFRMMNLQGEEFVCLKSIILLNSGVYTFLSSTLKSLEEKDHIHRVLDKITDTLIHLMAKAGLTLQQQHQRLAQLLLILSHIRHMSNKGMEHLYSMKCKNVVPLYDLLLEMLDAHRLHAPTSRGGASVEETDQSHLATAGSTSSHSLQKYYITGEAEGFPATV
Outline: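 VM7Luc4E2 cells express endogenous full-length ER-alpha with an ERE-luciferase reporter and were hormone-deprived for 5 days. Compounds at 15 concentrations were added with 10.0nM ICI-182,780 for 22hr at 37C. Luminescence was read with ONE-Glo.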

[8] = qHTS assay to identify small molecule agonists or antagonists of the thyroid stimulating hormone receptor (TSHR) signaling pathway - wild type cell line counter screen (AID 1259384; calls by dose curve)
Outline: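 Counter screen in untransfected Hek293: compounds (15-point titration, triplicate) plus phosphodiesterase inhibitor Ro20-1724 added after 18 h plating; 30 min RT. Intracellular cAMP via competitive d2/cryptate immunoassay, 1 h incubation.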

[9] = target: Thyrotropin receptor (Homo sapiens) (UniProt P16473); experiment: qHTS assay to identify small molecule antagonists of the thyroid stimulating hormone receptor (TSHR) signaling pathway (AID 1259385; calls by dose curve; further: nearly all actives have a fitted effect of over 20% in size)
Sequence of Thyrotropin receptor (Homo sapiens) (P16473 whole entry, looked up): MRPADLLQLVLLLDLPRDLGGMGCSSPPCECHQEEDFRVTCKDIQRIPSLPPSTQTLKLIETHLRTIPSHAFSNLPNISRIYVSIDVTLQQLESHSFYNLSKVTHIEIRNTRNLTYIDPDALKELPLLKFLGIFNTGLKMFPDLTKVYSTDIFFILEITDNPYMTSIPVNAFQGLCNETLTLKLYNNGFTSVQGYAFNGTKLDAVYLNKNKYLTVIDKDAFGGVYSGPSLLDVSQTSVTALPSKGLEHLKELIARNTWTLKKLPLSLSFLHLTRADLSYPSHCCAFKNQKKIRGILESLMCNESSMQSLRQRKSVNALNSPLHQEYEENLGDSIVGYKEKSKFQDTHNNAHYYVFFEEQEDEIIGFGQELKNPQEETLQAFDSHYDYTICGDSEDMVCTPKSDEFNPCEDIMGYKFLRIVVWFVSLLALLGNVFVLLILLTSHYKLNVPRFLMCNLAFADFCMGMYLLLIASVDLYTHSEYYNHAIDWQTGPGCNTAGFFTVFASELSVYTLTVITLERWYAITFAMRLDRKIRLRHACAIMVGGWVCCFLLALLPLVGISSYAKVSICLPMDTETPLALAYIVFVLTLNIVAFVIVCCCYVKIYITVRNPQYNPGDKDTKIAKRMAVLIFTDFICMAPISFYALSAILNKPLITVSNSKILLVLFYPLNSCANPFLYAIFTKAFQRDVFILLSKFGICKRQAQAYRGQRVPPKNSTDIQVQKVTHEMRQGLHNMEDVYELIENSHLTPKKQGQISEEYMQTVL
Outline: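 Antagonist mode: compound-treated TSHR-expressing HEK293 cells were stimulated with 1.5 ng/mL TSH (final) in presence of Ro20-1724 for 30 min at RT. HTRF cAMP detection after 1 h; each compound tested at 15 concentrations, triplicate.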

[10] = qHTS assay to identify small molecule agonists of the estrogen receptor alpha (ER-alpha) signaling pathway in the presence of an antagonist - cell viability counter screen (AID 1259386);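 further: series mostly up to about 92 µM; cells exposed to compounds for 22 h at 37 °C before the viability read; nearly all actives have a fitted effect of over 30% in size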
Outline: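 Cell viability in VM7Luc4E2 cells (endogenous full-length ER-alpha) measured by CellTiter-Fluor fluorescence in the same wells as the luciferase screen. Cells pre-cultured 5 days in charcoal-stripped serum, then treated 22 h with compounds at 15 concentrations plus 10.0nM ICI-182,780.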

[11] = target: Progesterone receptor (Homo sapiens) (UniProt P06401); experiment: qHTS assay to identify small molecule agonists of the progesterone receptor (PR) signaling pathway (AID 1346784; calls by dose curve; further: nearly all actives have a fitted effect of over 30% in size)
Sequence of Progesterone receptor (Homo sapiens) (P06401 whole entry, looked up): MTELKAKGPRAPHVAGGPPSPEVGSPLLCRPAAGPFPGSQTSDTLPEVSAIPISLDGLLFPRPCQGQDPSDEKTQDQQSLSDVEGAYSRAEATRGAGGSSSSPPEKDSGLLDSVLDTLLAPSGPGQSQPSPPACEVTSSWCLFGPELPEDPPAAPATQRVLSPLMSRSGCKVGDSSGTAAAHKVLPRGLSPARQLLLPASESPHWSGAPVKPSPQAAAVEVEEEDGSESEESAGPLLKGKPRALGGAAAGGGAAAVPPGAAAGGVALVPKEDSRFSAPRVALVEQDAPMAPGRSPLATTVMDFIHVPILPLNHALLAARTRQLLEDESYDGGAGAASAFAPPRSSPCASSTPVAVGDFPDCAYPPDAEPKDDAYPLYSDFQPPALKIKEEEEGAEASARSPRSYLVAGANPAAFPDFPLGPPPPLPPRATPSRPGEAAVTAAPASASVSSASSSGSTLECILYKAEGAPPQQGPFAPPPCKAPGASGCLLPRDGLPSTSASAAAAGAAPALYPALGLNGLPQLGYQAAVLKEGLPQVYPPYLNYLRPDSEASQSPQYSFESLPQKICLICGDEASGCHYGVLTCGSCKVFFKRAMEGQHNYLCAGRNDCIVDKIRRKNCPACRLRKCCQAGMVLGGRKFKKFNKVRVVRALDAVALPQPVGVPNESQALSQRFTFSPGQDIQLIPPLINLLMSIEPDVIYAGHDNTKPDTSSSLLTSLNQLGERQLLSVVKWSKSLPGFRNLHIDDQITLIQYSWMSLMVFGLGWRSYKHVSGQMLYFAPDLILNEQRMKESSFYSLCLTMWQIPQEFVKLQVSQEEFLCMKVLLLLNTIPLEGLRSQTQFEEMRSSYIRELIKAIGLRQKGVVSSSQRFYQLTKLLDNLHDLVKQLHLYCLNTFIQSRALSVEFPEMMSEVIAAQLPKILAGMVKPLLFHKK
Outline: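 Compounds were tested for PR agonism in HEK 293T cells bearing a beta-lactamase gene under UAS control. Treatment lasted 16 hr at 37C; signal came from fluorescence of a FRET substrate.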

[12] = target: Progesterone receptor (Homo sapiens) (UniProt P06401); experiment: qHTS assay to identify small molecule antagonists of the progesterone receptor (PR) signaling pathway (AID 1346795; active means well fitted inhibition curve with a large enough effect in the signal ratio in the repeat runs, not every such curve was filed as active; the % refers to the signal ratio)
Outline: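 In HEK293T cells bearing the PR-UAS-bla reporter, compound effects on promegestone-driven (1 nM) beta-lactamase expression are assessed after 16 hr using a fluorescent FRET substrate incubated 2 hr at room temperature.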

[13] = qHTS assay to identify small molecule antagonists of the progesterone receptor (PR) signaling pathway - cell viability counter screen (AID 1346798); further: series mostly up to about 92 µM; nearly all actives have a fitted effect of over 50% in size
Outline: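 Following a 4 hr attachment, PR-UAS-bla HEK293T cells in charcoal-stripped FBS medium were exposed to compounds with R5020 for 16 hr; CellTiter-Glo was added and luminescence read after 30 min at room temperature.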

[14] = qHTS assay to identify small molecule agonists of the progesterone receptor (PR) signaling pathway - cell viability counter screen (AID 1346799; calls by dose curve; further: nearly all actives have a fitted effect of over 45% in size)
Outline: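 Here, 3,000 PR-UAS-bla HEK293T cells per well were treated with compounds for 16 hr after a 6 hr preincubation at 37C and 5% CO2; cell viability is the CellTiter-Glo luminescence signal.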

[15] = qHTS assay to identify small molecule antagonists of the TGF-beta/Smad signaling pathway - cell viability counter screen (AID 1346824); further: nearly all actives have a fitted effect of over 50% in size
Outline: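 Cytotoxicity counter-screen run in the same wells as the beta-lactamase Smad reporter read: CellTiter-Glo luminescence after 30 min at room temperature. HEK 293T SBE-bla cells had 5 hr compound exposure at 37 C with TGF-beta1 (0.25 ng/mL stock).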

[16] = qHTS assay to identify small molecule agonists of the TGF-beta/Smad signaling pathway - cell viability counter screen (AID 1346829); further: top concentration of the series differs between compounds; nearly all actives have a fitted effect of over 45% in size
Outline: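 Tox21 qHTS format: SBE-bla HEK 293T cells treated with DMSO-dissolved compounds for 5 hr; CellTiter-Glo luminescence after 30 min at room temperature.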

[17] = qHTS assay to identify small molecule agonists of the TGF-beta/Smad signaling pathway (AID 1346859; active means well fitted activation curve with a large enough effect in the signal ratio in the repeat runs, not every such curve was filed as active; the % refers to the signal ratio; further: series mostly up to about 77 µM)
Outline: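 Each well held 4,000 SBE-bla HEK 293T cells incubated overnight before compound addition; 5 hr later the cleavable FRET substrate went on for 2 hr at room temperature, and fluorescence was read at two emissions.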

[18] = target: Thyrotropin-releasing hormone receptor (Homo sapiens) (UniProt P34981); experiment: qHTS assay to identify small molecule agonists of the thyrotropin-releasing hormone receptor (TRHR) signaling pathway (AID 1346891; calls by dose curve; further: series mostly up to about 58 µM)
Sequence of Thyrotropin-releasing hormone receptor (Homo sapiens) (P34981 whole entry, looked up): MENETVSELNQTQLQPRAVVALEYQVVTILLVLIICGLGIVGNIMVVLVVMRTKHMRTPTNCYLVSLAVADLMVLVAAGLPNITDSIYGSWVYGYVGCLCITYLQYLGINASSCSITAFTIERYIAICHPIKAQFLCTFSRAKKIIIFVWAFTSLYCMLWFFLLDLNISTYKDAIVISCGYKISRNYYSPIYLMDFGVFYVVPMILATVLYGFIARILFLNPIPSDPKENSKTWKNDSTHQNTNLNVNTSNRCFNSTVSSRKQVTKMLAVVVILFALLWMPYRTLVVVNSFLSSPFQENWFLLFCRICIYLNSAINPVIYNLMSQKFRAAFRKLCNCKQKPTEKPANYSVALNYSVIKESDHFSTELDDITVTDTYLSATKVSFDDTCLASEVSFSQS
Outline: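 Screening of agonists relied on calcium signalling in HEK293 cells expressing human TRHR: dye loading 2 h at 37 °C preceded compound addition and a 3-min fluorescence time course.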

[19] = Human pregnane X receptor (PXR) small molecule agonists, qHTS cell viability counter screen (AID 1346977); further: nearly all actives have a fitted effect of over 50% in size
Outline: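 Tox21 qHTS format; PXR-Luc HepG2, 2,000/well, charcoal-stripped FBS 5%. Cpd exposure 24hr. Read: CellTiter-Fluor fluorescence, multiplexed with luciferase.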

[20] = target: Thyrotropin-releasing hormone receptor (Homo sapiens) (UniProt P34981); experiment: qHTS assay to identify small molecule antagonists of the thyrotropin-releasing hormone receptor (TRHR) signaling pathway (AID 1346877; active means well fitted inhibition curve with a large enough effect in the repeat runs, not every such curve was filed as active; further: series mostly up to about 51 µM)
Outline: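 TRHR-expressing HEK293 cells loaded with calcium dye for 2 h at 37 C; compounds pre-incubated 5 min at room temperature before TRH challenge at 1 nM final. Intracellular calcium fluorescence read kinetically for 3 min; 15 concentrations in triplicate.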
On the % scale 0 is the no-effect control and ±100 the full control effect.

CC(C)(C)c1cc(CCC(=O)NCCCCCCNC(=O)CCc2cc(C(C)(C)C)c(O)c(C(C)(C)C)c2)cc(C(C)(C)C)c1O
inactive: Potency [1] | Potency [2] | Potency [3] | Potency [4] | Potency [5] | Potency [6] | Potency [7] | outcome [8] | Potency [9] | Potency [10] | outcome [11] | Potency [12] | Potency [13] | Potency [14] | Potency [15] | Potency [16] | Potency [17] | Potency [18] | Potency [19]

CCOCOCC
inactive: Potency [1] | Potency [2] | Potency [3] | Potency [4] | Potency [5] | Potency [6] | Potency [7] | outcome [8] | Potency [9] | Potency [10] | outcome [11] | Potency [13] | Potency [14] | Potency [15] | Potency [16] | Potency [17] | Potency [20] | Potency [18] | Potency [19]

CCCCCCCC(C)=O
inactive: Potency [1] | Potency [2] | Potency [3] | Potency [4] | Potency [6] | Potency [7] | outcome [8] | Potency [9] | Potency [10] | outcome [11] | Potency [12] | Potency [13] | Potency [14] | Potency [15] | Potency [16] | Potency [17] | Potency [19]

N[C@@H](CSSC[C@H](N)C(=O)O)C(=O)O
inactive: activation [1] 5.41% [at 0.348 µM] | activity, negative = inhibition [2] 28.3% [at 0.349 µM] | activity change, negative = cytotoxicity [3] 0.823% [at 0.35 µM] | activity change, negative = cytotoxicity [4] 3.32% [at 0.349 µM] | activation [5] -0.591% [at 0.349 µM] | activity change, negative = cytotoxicity [6] -5.72% [at 0.349 µM] | cAMP activity change [8] -6.57% [at 0.349 µM] | activity change, negative = inhibition [9] 0.59% [at 0.349 µM] | activation [11] -4.21% [at 0.349 µM] | viability change, negative = cytotoxic [15] -1.61% [at 0.29 µM] | activity change, negative = cytotoxicity [16] 1.93% [at 0.29 µM] | activation [17] 1.61% [at 0.29 µM] | activity change, negative = cytotoxicity [19] -23% [at 0.349 µM]

C[Si](C)(C)Cl
inactive: Potency [1] | Potency [2] | Potency [3] | Potency [4] | Potency [5] | Potency [6] | Potency [7] | outcome [8] | Potency [9] | Potency [10] | outcome [11] | Potency [13] | Potency [14] | Potency [15] | Potency [16] | Potency [17] | Potency [19]

CC(C)=CC1CC(C)CCO1 (stereo unspecified)
inactive: Potency [1] | Potency [2] | Potency [3] | Potency [4] | Potency [6] | Potency [7] | outcome [8] | Potency [9] | Potency [10] | outcome [11] | Potency [12] | Potency [13] | Potency [14] | Potency [15] | Potency [16] | Potency [17] | Potency [20] | Potency [18] | Potency [19]

CC1CNCC(C)O1 (stereo unspecified)
inactive: Potency [1] | Potency [2] | Potency [3] | Potency [4] | Potency [5] | Potency [6] | Potency [7] | outcome [8] | Potency [9] | Potency [10] | Potency [12] | Potency [13] | Potency [14] | Potency [15] | Potency [16] | Potency [17] | Potency [19]
